# Laboratory results as given in PubChem BioAssay AID1159580 (chemical genetic matrix, 2015).
# The whole screen tested about 5,500 compounds, of which about 2,000 (36%) were called active. Another 18% or so got no clear call; they are omitted. The list shows a part of the results. A number with no mark means an inactive call. No stated cut-off is given here; in the data, active means normalized growth mostly below about 0.91 (no sharp cut-off); inconclusive means no clear call, values can overlap the other calls; inactive means mostly above about 0.92.
# Assay: chemical genetic growth profiling, strain panel (AID 1159580);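 further: tested at 20 µM; growth read once vehicle control cultures reached saturation at 30 °C; 1 = growth at the plate median or of vehicle wells; lower values mean less growth of the strain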
# Conditions: S. cerevisiae deletion strains, growth OD
smiles,measurement,setting,value
O=c1cc(-c2ccc(O)c(O)c2)oc2ccccc12,normalized growth,"locus YAL021C, strain ccr4, active compounds read low",0.999
same,normalized growth,"locus YAL026C, strain drs2, active compounds read low",0.964
same,normalized growth,"locus YAL030W, strain snc1, active compounds read low",0.986
same,normalized growth,"locus YBL061C, strain skt5, active compounds read low",0.965
same,normalized growth,"locus YBR009C, strain hhf1, active compounds read low",0.933
same,normalized growth,"locus YBR023C, strain chs3, active compounds read low",0.961
same,normalized growth,"locus YBR171W, strain sec66, active compounds read low",0.97
same,normalized growth,"locus YBR231C, strain swc5, active compounds read low",0.924
same,normalized growth,"locus YBR279W, strain paf1, active compounds read low",0.977
same,normalized growth,"locus YCL011C, strain gbp2, active compounds read low",0.956
same,normalized growth,"locus YCL016C, strain dcc1, active compounds read low",0.969
same,normalized growth,"locus YCL061C, strain MRC1, active compounds read low",0.965
same,normalized growth,"locus YCL069W, strain vba3, active compounds read low",0.996
same,normalized growth,"locus YCR088W, strain abp1, active compounds read low",0.997
same,normalized growth,"locus YDL005C, strain med2, active compounds read low",0.998
same,normalized growth,"locus YDL040C, strain nat1, active compounds read low",0.989
same,normalized growth,"locus YDR001C, strain nth1, active compounds read low",0.994
same,normalized growth,"locus YDR069C, strain doa4, active compounds read low",0.893 (active)
same,normalized growth,"locus YDR137W, strain rgp1, active compounds read low",0.985
same,normalized growth,"locus YDR159W, strain sac3, active compounds read low",0.971
same,normalized growth,"locus YDR195W, strain ref2",1.02
same,normalized growth,"locus YDR297W, strain sur2, active compounds read low",0.971
same,normalized growth,"locus YDR334W, strain swr1, active compounds read low",0.976
same,normalized growth,"locus YDR335W, strain msn5, active compounds read low",0.995
same,normalized growth,"locus YDR392W, strain spt3, active compounds read low",0.954
same,normalized growth,"locus YEL003W, strain gim4, active compounds read low",0.946
same,normalized growth,"locus YEL037C, strain rad23, active compounds read low",0.984
same,normalized growth,"locus YEL061C, strain CIN8 (second series), active compounds read low",0.989
same,normalized growth,"locus YER015W, strain faa2, active compounds read low",0.955
same,normalized growth,"locus YER016W, strain bim1, active compounds read low",0.991
same,normalized growth,"locus YER111C, strain swi4, active compounds read low",0.962
same,normalized growth,"locus YER155C, strain BEM2 (second series), active compounds read low",0.926
same,normalized growth,"locus YFR010W, strain ubp6, active compounds read low",0.947
same,normalized growth,"locus YGL167C, strain pmr1, active compounds read low",0.98
same,normalized growth,"locus YGL173C, strain kem1, active compounds read low",0.936
same,normalized growth,"locus YGL227W, strain vid30, active compounds read low",0.991
same,normalized growth,"locus YGL240W, strain doc1, active compounds read low",1.01
same,normalized growth,"locus YGL253W, strain hxk2, active compounds read low",0.963
same,normalized growth,"locus YHR013C, strain ard1, active compounds read low",0.983
same,normalized growth,"locus YHR027C, strain rpn1, active compounds read low",0.966
same,normalized growth,"locus YHR142W, strain chs7, active compounds read low",0.962
same,normalized growth,"locus YJL092W, strain hpr5, active compounds read low",0.983
same,normalized growth,"locus YJL095W, strain BCK1 (second series), active compounds read low",0.976
same,normalized growth,"locus YJL115W, strain asf1, active compounds read low",0.991
same,normalized growth,"locus YJL129C, strain trk1, active compounds read low",0.978
same,normalized growth,"locus YJL154C, strain vps35, active compounds read low",0.996
same,normalized growth,"locus YJL164C, strain tpk1, active compounds read low",0.942
same,normalized growth,"locus YJL166W, strain qcr8, active compounds read low",0.932
same,normalized growth,"locus YJL187C, strain SWE1, active compounds read low",0.982
same,normalized growth,"locus YKL160W, strain elf1, active compounds read low",0.974
same,normalized growth,"locus YKR026C, strain gcn3, active compounds read low",0.972
same,normalized growth,"locus YKR091W, strain srl3, active compounds read low",1
same,normalized growth,"locus YLL001W, strain dnm1, active compounds read low",0.965
same,normalized growth,"locus YLL026W, active compounds read low",0.987
same,normalized growth,"locus YLL041C, strain sdh2, active compounds read low",0.99
same,normalized growth,"locus YLR027C, strain aat2, active compounds read low",0.943
same,normalized growth,"locus YLR221C, strain rsa3, active compounds read low",0.927
same,normalized growth,"locus YLR258W, strain gsy2, active compounds read low",0.967
same,normalized growth,"locus YLR262C, strain YPT6 (second series), active compounds read low",0.934
same,normalized growth,"locus YLR320W, strain mms22, active compounds read low",0.943
same,normalized growth,"locus YLR342W, strain FKS1, active compounds read low",0.961
same,normalized growth,"locus YLR357W, strain rsc2, active compounds read low",0.927
same,normalized growth,"locus YLR370C, strain arc18, active compounds read low",0.993
same,normalized growth,"locus YLR384C, strain iki3, active compounds read low",0.981
same,normalized growth,"locus YML120C, strain ndi1, active compounds read low",0.978
same,normalized growth,"locus YMR125W, strain sto1, active compounds read low",0.991
same,normalized growth,"locus YMR129W, active compounds read low",0.99
same,normalized growth,"locus YMR205C, strain PFK2, active compounds read low",0.982
same,normalized growth,"locus YMR231W, strain pep5, active compounds read low",0.961
same,normalized growth,"locus YNL071W, strain lat1, active compounds read low",0.965
same,normalized growth,"locus YNL209W, strain ssb2, active compounds read low",0.932
same,normalized growth,"locus YNL248C, strain rpa49, active compounds read low",0.986
same,normalized growth,"locus YNL322C, strain KRE1 (second series), active compounds read low",0.989
same,normalized growth,"locus YNR049C, strain mso1, active compounds read low",0.992
same,normalized growth,"locus YOR001W, strain rrp6, active compounds read low",0.928
same,normalized growth,"locus YOR070C, strain gyp1, active compounds read low",0.956
same,normalized growth,"locus YOR080W, strain dia2, active compounds read low",0.986
same,normalized growth,"locus YOR083W, strain WHI5, active compounds read low",0.959
same,normalized growth,"locus YOR106W, strain vam3, active compounds read low",0.867 (active)
same,normalized growth,"locus YOR265W, strain rbl2, active compounds read low",1.01
same,normalized growth,"locus YOR270C, strain vph1, active compounds read low",0.83
same,normalized growth,"locus YOR290C, strain snf2, active compounds read low",0.968
same,normalized growth,"locus YPL051W, strain arl3, active compounds read low",0.926
same,normalized growth,"locus YPL078C, strain atp4, active compounds read low",0.985
same,normalized growth,"locus YPL106C, strain sse1, active compounds read low",0.938
same,normalized growth,"locus YPL240C, strain hsp82, active compounds read low",0.99
COc1ccc2oc(-c3ccccc3OC)cc(=O)c2c1,normalized growth,"locus YHR030C, strain SLT2, active compounds read low",0.875
same,normalized growth,"locus YHR079C, strain IRE1, active compounds read low",0.911
same,normalized growth,"locus YJL095W, strain BCK1, active compounds read low",0.889
same,normalized growth,"locus YJR066W, strain TOR1, active compounds read low",0.851
same,normalized growth,"locus YLR113W, strain HOG1, active compounds read low",0.966
same,normalized growth,"locus YNL183C, strain NPR1, active compounds read low",0.883
same,normalized growth,"locus YOR231W, strain MKK1, active compounds read low",0.91
same,normalized growth,"locus YPL256C, strain CLN2, active compounds read low",0.936
